From PubChem BioAssay (NCI)
This is part of a sample that, as a whole, favours compounds with a hit. Of some 79,000 tested, about 15% had one in any assay. Activity calls are given as the source filed them. Cut-off read from the data, not from the text of the source: active = growth inhibition above about 70%; inactive = the rest.

How the values were obtained:
[1] = NCI Yeast Anticancer Drug Screen. Data for the rad52 strain (AID 147);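 note: 0% = growth of vehicle-treated control cultures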; details: S. cerevisiae rad52 mutant growth inhibition, stronger effect = higher value
Summary of the method: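 Inhibition of yeast growth, referenced to vehicle controls, was the measured output for a strain with defective DNA damage repair.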

[2] = NCI Yeast Anticancer Drug Screen. Data for the wt1 strain (AID 149);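 note: 0% = growth of vehicle-treated wt1 cultures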; details: S. cerevisiae wt1 strain (SPY 50644) growth inhibition, stronger effect = higher value
Summary of the method: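 Yeast wt1 strain exposed to compounds; growth inhibition measured relative to vehicle-treated controls.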

[3] = NCI Yeast Anticancer Drug Screen. Data for the rad50EPP+ strain (AID 151);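 note: 0% = growth of vehicle-treated control cultures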; details: S. cerevisiae rad50 mutant strain, stronger effect = higher value
Summary of the method: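 Genetically defined yeast (rad50EPP+, DNA damage repair alteration) is grown with compound, and inhibition of growth is expressed relative to vehicle-treated controls.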

[4] = NCI Yeast Anticancer Drug Screen. Data for the mgt1 strain (AID 153); details: S. cerevisiae mgt1 mutant growth inhibition, stronger effect = higher value
Summary of the method: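 In the mgt1 strain, test compounds were added and growth inhibition was determined relative to vehicle-treated controls.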

[5] = NCI Yeast Anticancer Drug Screen. Data for the rad50 strain (AID 155);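 note: 0% = growth of vehicle-only cultures of the same strain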; details: S. cerevisiae rad50 strain growth inhibition, stronger effect = higher value
Summary of the method: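 Yeast carrying a defined DNA repair defect were exposed to test compounds, and growth was compared with vehicle-treated controls to give percent inhibition.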

[6] = NCI Yeast Anticancer Drug Screen. Data for the mec2-1 strain (AID 157); details: S. cerevisiae mec2-1 strain, stronger effect = higher value
Summary of the method: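 Each compound was tested on mec2-1 yeast, a strain altered in DNA damage repair or cell cycle control. Growth inhibition is reported relative to vehicle.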

[7] = NCI Yeast Anticancer Drug Screen. Data for the rad14 strain (AID 159);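 note: 0% = growth of vehicle-treated control cultures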; details: S. cerevisiae rad14 strain growth inhibition, stronger effect = higher value
Summary of the method: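 Yeast cells carrying a defined DNA-repair defect were exposed to compounds, and growth inhibition was calculated relative to vehicle-treated control cultures.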

[8] = NCI Yeast Anticancer Drug Screen. Data for the sgs1 mgt1 strain (AID 161);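 note: 0% = growth of cultures given vehicle only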; details: S. cerevisiae sgs1 mgt1 strain, stronger effect = higher value
Summary of the method: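 Mutant yeast exposed to compound; growth scored against vehicle-only wells.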

[9] = NCI Yeast Anticancer Drug Screen. Data for the CLN2oe strain (AID 163);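 note: 0% = growth of vehicle-only control cultures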; details: S. cerevisiae CLN2oe strain, stronger effect = higher value
Summary of the method: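 First, the altered yeast strain was treated with each compound; second, its growth was measured; finally, inhibition was derived by comparison with vehicle controls.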

[10] = NCI Yeast Anticancer Drug Screen. Data for the cln2 rad14 strain (AID 165);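 note: 0% = growth equal to vehicle treated cultures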; details: S. cerevisiae cln2 rad14 strain, stronger effect = higher value
Summary of the method: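 Test compounds were added to cln2 rad14 yeast cultures; inhibition of growth was then determined by comparison with vehicle treatment.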

[11] = NCI Yeast Anticancer Drug Screen. Data for the bub3 strain (AID 167); details: S. cerevisiae bub3 mutant strain, stronger effect = higher value
Summary of the method: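 Compounds were applied to a genetically altered yeast strain carrying a cell-cycle control defect. Growth inhibition was scored against vehicle-treated controls.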

[12] = NCI Yeast Anticancer Drug Screen. Data for the wt2 strain (AID 169);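 note: 0% = growth of vehicle-treated yeast cultures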; details: S. cerevisiae wt2 strain growth inhibition, stronger effect = higher value
Summary of the method: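 The panel's yeast strains carry defined changes in DNA repair or cell cycle genes. Each strain is grown with compound, and growth loss is scored relative to vehicle.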

[13] = NCI Yeast Anticancer Drug Screen. Data for the mlh1 strain (AID 171);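 note: 0% = growth of vehicle-treated control cultures of the same strain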; details: S. cerevisiae mlh1 strain growth inhibition, stronger effect = higher value
Summary of the method: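 Inhibition values reflect reduced yeast growth in the presence of compound, referenced to vehicle controls, using a strain chosen for its alteration in DNA repair or cell cycle control.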

[14] = NCI Yeast Anticancer Drug Screen. Data for the sgs1 strain (AID 173);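 note: 0% = growth of vehicle-only control cultures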; details: S. cerevisiae sgs1 mutant, stronger effect = higher value
Summary of the method: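 Vehicle-treated cultures served as reference for growth inhibition of a yeast strain altered in DNA damage repair or cell cycle control after compound exposure.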

[15] = NCI Yeast Anticancer Drug Screen. Data for the mlh1 rad18 strain (AID 175); details: S. cerevisiae mlh1 rad18 strain growth inhibition, stronger effect = higher value
Summary of the method: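 Inhibition values reflect reduced growth of mutant yeast versus vehicle-treated controls following compound exposure; the mutations affect DNA damage repair.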

[16] = NCI Yeast Anticancer Drug Screen. Data for the rad18 strain (AID 177); details: S. cerevisiae rad18 mutant growth inhibition, stronger effect = higher value
Summary of the method: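 Steps: expose repair-mutant yeast to compound; measure growth; express as inhibition relative to vehicle control.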

[17] = at 5.0 µM (retest, dose inferred, filed as 0.5)
[18] = at 50.0 µM (retest, dose inferred, filed as 5.0)

Measured: growth inhibition

CC(C)(C)c1ccc(NS(=O)(=O)c2ccc(N)cc2)cc1
active: [5]; at 50.0 µM 98.3% | [6]; at 50.0 µM 94.3% | [8]; at 50.0 µM 96.3% | [10]; at 50.0 µM 98.4% | [11]; at 50.0 µM 95.8% | [15]; at 50.0 µM 97.2%
inactive: [1]; at 1.2 µM -1% | [1]; at 3.7 µM -1% | [1]; at 11.0 µM 1% | [1]; at 33.0 µM 6% | [1]; at 100.0 µM 46% | [2]; at 1.2 µM 1% | [2]; at 3.7 µM 2% | [2]; at 11.0 µM 3% | [2]; at 33.0 µM 3% | [2]; at 100.0 µM 12% | [3]; at 1.2 µM 4% | [3]; at 3.7 µM 8% | [3]; at 11.0 µM 10% | [3]; at 33.0 µM 11% | [3]; at 100.0 µM 14% | [4]; at 1.2 µM 0% | [4]; at 3.7 µM -1% | [4]; at 11.0 µM 1% | [4]; at 33.0 µM 2% | [4]; at 100.0 µM 28% | [5]; at 1.2 µM 4% | [5]; at 3.7 µM 3% | [5]; [17] 0% | [5]; at 11.0 µM 14% | [5]; at 33.0 µM 9% | [5]; [18] -22% | [5]; at 100.0 µM 37% | [6]; at 1.2 µM 4% | [6]; at 3.7 µM 4% | [6]; [17] 6% | [6]; at 11.0 µM 6% | [6]; at 33.0 µM 7% | [6]; [18] -5% | [6]; at 100.0 µM 38% | [7]; at 1.2 µM 1% | [7]; at 3.7 µM -1% | [7]; at 11.0 µM 1% | [7]; at 33.0 µM 2% | [7]; at 100.0 µM 40% | [8]; [17] 0% | [8]; [18] -16% | [9]; at 1.2 µM 4% | [9]; at 3.7 µM 2% | [9]; at 11.0 µM 1% | [9]; at 33.0 µM 4% | [9]; at 100.0 µM 19% | [10]; [17] 34% | [10]; [18] -111% | [11]; at 1.2 µM 0% | [11]; at 3.7 µM 5% | [11]; [17] 28% | [11]; at 11.0 µM 9% | [11]; at 33.0 µM 18% | [11]; [18] -8% | [11]; at 100.0 µM 12% | [12]; at 1.2 µM 0% | [12]; at 3.7 µM 1% | [12]; at 11.0 µM 1% | [12]; at 33.0 µM 4% | [12]; at 100.0 µM 41% | [13]; at 1.2 µM 5% | [13]; at 3.7 µM 3% | [13]; at 11.0 µM 7% | [13]; at 33.0 µM -13% | [13]; at 100.0 µM 48% | [14]; at 1.2 µM 3% | [14]; at 3.7 µM 6% | [14]; at 11.0 µM 14% | [14]; at 33.0 µM 17% | [14]; at 100.0 µM 60% | [15]; [17] -5% | [15]; [18] -5% | [16]; at 1.2 µM 3% | [16]; at 3.7 µM 3% | [16]; at 11.0 µM 15% | [16]; at 33.0 µM 23% | [16]; at 100.0 µM 54%

CC(=O)OCC(C)Cc1cc2c(cc1Br)OCO2 (stereo unspecified)
inactive: [1]; at 1.2 µM -6% | [1]; at 3.7 µM -11% | [1]; at 11.0 µM -8% | [1]; at 33.0 µM -3% | [1]; at 100.0 µM 19% | [2]; at 1.2 µM 1% | [2]; at 3.7 µM -5% | [2]; at 11.0 µM 6% | [2]; at 33.0 µM -2% | [2]; at 100.0 µM -13% | [3]; at 1.2 µM -9% | [3]; at 3.7 µM -6% | [3]; at 11.0 µM 16% | [3]; at 33.0 µM 18% | [3]; at 100.0 µM 33% | [4]; at 1.2 µM -3% | [4]; at 3.7 µM -9% | [4]; at 11.0 µM -8% | [4]; at 33.0 µM -9% | [4]; at 100.0 µM 16% | [5]; at 1.2 µM -16% | [5]; at 3.7 µM -19% | [5]; [17] 2% | [5]; at 11.0 µM -23% | [5]; at 33.0 µM -13% | [5]; [18] 19% | [5]; at 50.0 µM 31.6% | [5]; at 100.0 µM 38% | [6]; at 1.2 µM -3% | [6]; at 3.7 µM -4% | [6]; [17] 0% | [6]; at 11.0 µM -6% | [6]; at 33.0 µM -11% | [6]; [18] 37% | [6]; at 50.0 µM 3.8% | [6]; at 100.0 µM -10% | [7]; at 1.2 µM 4% | [7]; at 3.7 µM -3% | [7]; at 11.0 µM 9% | [7]; at 33.0 µM 12% | [7]; at 100.0 µM 56% | [8]; [17] 1% | [9]; at 1.2 µM -7% | [9]; at 3.7 µM -9% | [9]; at 11.0 µM -16% | [9]; at 33.0 µM -16% | [9]; at 100.0 µM -15% | [10]; [17] -1% | [10]; [18] 12% | [10]; at 50.0 µM 4.65% | [11]; at 1.2 µM -2% | [11]; at 3.7 µM 3% | [11]; [17] 7% | [11]; at 11.0 µM 2% | [11]; at 33.0 µM 2% | [11]; [18] 43% | [11]; at 50.0 µM 19.8% | [11]; at 100.0 µM 21% | [12]; at 1.2 µM -1% | [12]; at 3.7 µM 0% | [12]; at 11.0 µM 7% | [12]; at 33.0 µM 20% | [13]; at 1.2 µM -21% | [13]; at 3.7 µM -8% | [13]; at 11.0 µM -10% | [13]; at 33.0 µM -11% | [13]; at 100.0 µM 62% | [14]; at 1.2 µM -66% | [14]; at 3.7 µM -14% | [14]; at 11.0 µM 3% | [14]; at 33.0 µM 15% | [15]; [17] 1% | [16]; at 1.2 µM -9% | [16]; at 3.7 µM -8% | [16]; at 11.0 µM -10% | [16]; at 33.0 µM -10% | [16]; at 100.0 µM 13%
active: [8]; [18] 72% | [8]; at 50.0 µM 91.3% | [12]; at 100.0 µM 89% | [14]; at 100.0 µM 78% | [15]; [18] 70% | [15]; at 50.0 µM 78.8%
